The text below walks through data of ChEMBL document CHEMBL3988442, “University of Dundee, Small-Polar-MMV Screening Library” (2021).

About 13,000 (27%) of roughly 48,000 compounds showed an effect of 50% or more. This is one part of the list.

This assay has as its system Wolbachia pipientis. Kind of assay: Anti-Wolbachia Cell-Based Screen. The format is functional. Set-up: scale not given: in the data most compounds retested in dose-response had high values. The settings on record: 5 µM.
Regarding `CCC(=O)N1CCCN(C(=O)c2cc(C)cc(Br)c2O)CC1`, the “Percent Effect” value is given as 5.319%.
Regarding `CCC1=N[C@@]2(CC[C@@H]3CN(S(C)(=O)=O)C[C@@H]32)C(=O)N1CC(C)C`, the “Percent Effect” value is given as -16.48%.
For `CN(C)C(=O)CO[C@@H]1CC[C@H]2[C@H]1OCCN2C(=O)C1CCOCC1` the value was 4.998%.
To `O=C(O)C(F)(F)F.O=C([C@@H]1COC[C@H]2CN(C3CCOCC3)C[C@H]21)N1CCCCO1` belongs -37.74%; to `O=C(O)C(F)(F)F.O=C([C@H]1C[C@H]2OCC[C@H]2N(CC2CCOCC2)C1)N1CCCC1`, 10.32%.
To `CC(C)CN1C[C@H]2C[C@H](C(=O)NC3CCC3)[C@@H](C1)O2.O=C(O)C(F)(F)F` belongs 89.64%.
`CCOc1cc([C@H]2N[C@@H](c3nc(C)cs3)Cc3ccsc32)ccc1OC`: the “Percent Effect” value is listed as 131.4%.
For `Cc1ccccc1CN1CCOC(c2nccc(CN(C)C)n2)C1` (stereo not drawn) the value was 127.2%.
Take `COCC1CCCCN1C(=O)c1cc(-c2cccc(OC)c2)n[nH]1` (stereo not drawn): the “Percent Effect” value is given as -6.685%.
For `CCS(=O)(=O)N1CCC2(CCC(N3CCCC3)c3ccccc32)CC1.O=C(O)C(F)(F)F` (stereo not drawn) the value was 6.992%.
For `N#Cc1ccc(C(=O)N2CCn3c(Cn4cccn4)cnc3C2)cc1.O=C(O)C(F)(F)F` the value was -19.27%.
For `CC(C)Cc1noc(CNc2cccc(-c3nnnn3C)c2)n1`, the “Percent Effect” value is listed as 3.895%.
To `CN(Cc1ccc(Cl)c(F)c1)C(=O)c1ccncc1F` belongs 5.158%.
For `COC(=O)CCC(=O)N1CCc2nc(C(=O)N3CCOCC3)sc2CC1` the value was -7.844%; for `Cc1ccc(C)c(CS(=O)(=O)CC(=O)Nc2ccc(F)cc2F)c1`, -7.067%.
For `O=C(O)C(F)(F)F.O=C1COC2(CCN(Cc3ccco3)CC2)CN1CCn1cccn1` the value was 4.018%; for `CN1CC2(COCCN(c3ncccn3)C2)OCC1=O` (stereo not drawn), -2.048%; for `CC(C)c1n[nH]c(C(=O)Nc2ccncc2)c1Br`, -16.38%.
Turning to `CCCOc1ccc(Cl)cc1CNc1ncnc2oc(C)nc12`, the “Percent Effect” value is reported as -1.031%.
To `O=C(NC[C@H]1OC[C@@H](NC(=O)c2ccccc2)[C@@H]1O)c1ccncc1` belongs -2.654%; to `Cc1cc(C)n(CC2CCCN2C(=O)Cc2cn3ccccc3n2)n1` (stereo not drawn), 13.26%; to `CCOCC(=O)N1Cc2nnn(C)c2C(COCc2ccccn2)C1.O=C(O)C(F)(F)F` (stereo not drawn), 0.961%.
For `Cc1nc(NCc2cccc(F)c2)cc(C2CCNCC2)n1.Cl` the value was 92.9%.
For `Cc1nccn1CCN(C)C(=O)c1cn(-c2ccccc2)nn1` the value was 107.7%.
Take `O=C(c1cc2c(s1)CCC2)N1CCN(c2cnccn2)CC1`: the “Percent Effect” value amounted to 87.73%.
With `CO[C@H]1CN(C)S(=O)(=O)[C@@]12CCN(Cc1ccccc1)C2`, the “Percent Effect” value stood at 109.7%.
For `CCc1c(C)nc(C)nc1N1C[C@@H](CN(CC)CCO)[C@@H](CO)C1` the value was 6.908%; for `CC(=O)N1CC[C@@]2(O)CCCC[C@H]2[C@@H]1c1ccccc1`, 132.1%.
For `CC(CN1CCCC1=O)NC(=O)c1cc(-c2cccc(Cl)c2)no1` (stereo not drawn) the value was -44.82%; for `O=C(c1ccccc1C(F)(F)F)N1C[C@@H](CN2CCOCC2)[C@@H](CO)C1`, -0.09435%; for `CS(=O)(=O)NCC1CCN(C(=O)Oc2ccccc2)CC1`, -10.63%.
To `Cc1noc(C)c1CNC(=O)N(C1CC1)C(C)c1ccco1` (stereo not drawn) belongs -2.539%; to `COc1ccc2c(O)c(NC(=O)NCC3CC3)cnc2c1`, -18.39%; to `N#Cc1ccc(CN(CC(N)=O)C2CCCC2)c(Br)c1`, -1.736%.
For the molecule `CCCN(CC(F)F)c1cc(COC)nc2ncnn12`, the “Percent Effect” value is recorded as -12.24%.
To `CN(Cc1ccsc1)Cc1ccc(C2CCCCO2)o1` (stereo not drawn) belongs 10.63%.
To `Cc1cc(N)nc(SC2CCN(c3ccccc3F)C2=O)n1` (stereo not drawn) belongs 10.35%; to `Cc1ccc2nc(-c3cnc(N)nc3)cc(C(=O)N(C)C)c2c1`, -1.148%; to `CN(CC(=O)N1CC(C)(C)[C@](O)(C2CC2)C1)Cc1cccnc1`, -2.465%.
To `CCCn1cc(-c2cc(C(=O)N(C)C)c3cccc(C)c3n2)cn1` belongs 108.4%.
Regarding `COc1ccc(N(C(=O)Cc2ccc(C)nc2)C(C)C)cc1F`, the “Percent Effect” value was found to be -2.597%.
For `Cc1cc(C(=O)N2CCO[C@H]3[C@H](OCCN(C)C)CC[C@@H]32)c(C)[nH]1.O=C(O)C(F)(F)F` the value was 104.2%; for `COc1ccccc1CC(=O)N1CC[C@@]2(CCCO2)[C@@H](OC)C1`, 3.075%.
For `CCCn1ncc(C(=O)NC(C)c2c(C)nn(CC)c2C)c1C` (stereo not drawn) the value was 101.8%; for `CN(C)S(=O)(=O)N(C)C(c1cccnc1)c1ccc(F)c(F)c1` (stereo not drawn), 6.924%.
For `CCNC(=O)CN1CCCN(C(=O)C2CCCc3[nH]ncc32)CC1` (stereo not drawn) the value was 2.738%.
For the molecule `CN1C[C@@H](O)[C@]2(CCN(C(=O)c3ccccc3)C2)S1(=O)=O`, the “Percent Effect” value stood at 126.2%.
For `O=C(C1CC1)N1CCC(Nc2nc(O)cc(-c3ccsc3)n2)CC1` the value was 99.22%.
To `CC(C)C[C@H](NC(=O)Cc1csc(-c2cccc(Cl)c2)n1)C(=O)O` belongs 111.7%.
To `CC(=O)N1Cc2ccccc2C[C@H]1C(=O)N(C)CCc1ccccn1` belongs -17.28%; to `COc1cc(CNC(=O)Nc2nnc(C(C)C)s2)ccc1O`, 0.367%; to `Cc1cnn(C(C)C2CC2)c1NC(=O)c1ccco1` (stereo not drawn), -0.6057%.
Regarding `Cc1cc(C)n(CC(C)CNC(=O)NCc2ccco2)n1` (stereo not drawn), the “Percent Effect” value is on record as 7.726%.
To `CN1CCC(N(CCc2ccccc2)Cc2noc(C3CC3)n2)CC1` belongs 8.424%; to `Cn1cnc(S(=O)(=O)NCC2CCN(C(=O)Oc3ccccc3)CC2)c1`, -16.29%; to `COCCOc1ccccc1CNCc1c(C)nn(C)c1N(C)C`, 3.924%.
For `O=C(C[C@@H]1COC[C@H]2CN(CC3CCOCC3)C[C@@H]12)N1CCCCO1.O=C(O)C(F)(F)F` the value was -14.45%; for `CNC(=O)CN1CCC(CN(C)Cc2ccccc2N(C)C)CC1`, 105.8%.
In the case of `COc1ccccc1[C@@H]1CN(Cc2ccncc2)C[C@H]1C(=O)O`, the “Percent Effect” value is -10.92%.
In the case of `Cl.O=C(Nc1ccccc1F)C1=NOC2(CCNCC2)C1`, the “Percent Effect” value is recorded as 2.616%.
For `COCCNc1nc2c(c(NCc3cnc(C)cn3)n1)CCNCC2` the value was -9.122%; for `COC(=O)c1cccn1C1CCN(C(=O)c2c(C)noc2C)CC1`, 105.8%.
As to `O=C(NCCNc1ccc(C(F)(F)F)cn1)c1cc(Cl)ccc1F`, the “Percent Effect” value is 114.8%.
`CS(=O)(=O)N1C[C@@H]2CC[C@H](C1)N(Cc1ccsc1)C2`: the “Percent Effect” value is reported as -3.691%.
For `O=C(CSc1nc2c(cnn2CCO)c(=O)[nH]1)NC1CCCCC1` the value was 119.1%.
For `C=C(Cl)CN1CCC(C(=O)c2cc(F)ccc2F)CC1` the value was -0.07038%; for `CCCc1nnc(NC(C)c2ccc(F)cc2)o1` (stereo not drawn), -29.12%.
For `O=c1c2cccnc2cnn1CC(O)c1cccc(C(F)(F)F)c1` (stereo not drawn) the value was 6.556%; for `O=C(NC[C@H]1OC[C@@H](NC2CCC(F)(F)CC2)[C@@H]1O)C1CC1`, -11.71%.
Consider `Cc1noc(C)c1CNC(=O)c1ccc(NC2CC2)nc1`, for which the “Percent Effect” value was 4.161%.
For `CN1CCOCC2(CCN(Cc3ccc[nH]3)CC2)C1.O=C(O)C(F)(F)F.O=C(O)C(F)(F)F` the value was -3.282%; for `Cc1noc(C)c1CCCNC(=O)C1CCCN(C(=O)C2CC2)C1` (stereo not drawn), -0.7156%.
To `C=C(C)CN1CCC(n2cc(C3CCCC3)nn2)CC1` belongs 14.96%; to `CN1CCC(N2CC[C@@H]3[C@@H](CCC(=O)N3CCC3=CCCCC3)C2)CC1`, -18.13%.
For `CC(C)[C@H]1CN(C(=O)CC2CCC2)C[C@@H]1N(C)C` the value was 88.21%; for `CN(C)[C@@H]1CO[C@H](CNC(=O)C2CCCC2)[C@H]1O`, -8.236%.
With `CC(C)(C)C(=O)N1CC[C@@H]2[C@H](CC1)N(S(C)(=O)=O)CCS2(=O)=O`, the “Percent Effect” value is reported as 98.9%.
For `COC(=O)c1cc(C(=O)N2CCOCC2(C)C)n(-c2ccccc2)n1` the value was -5.811%; for `Cc1cc(C)n(CC2CN(CC(=O)Nc3c(C)n[nH]c3C)CCO2)n1` (stereo not drawn), -5.671%; for `CC(C)n1[nH]c(=O)c2c1NC(=O)CC2C1CCCCC1` (stereo not drawn), 0.5792%.
To `O=S(=O)(c1ccccc1)N1CCCC(Cn2cncn2)C1` (stereo not drawn) belongs -7.569%; to `CCC[C@H]1CN(Cc2ccc(N(C)C)nc2)C[C@@H]1NC(=O)CCOC`, -4.276%.
With `O=C(NCc1cccnc1N1CCCCC1)c1ccc2c(c1)OCO2`, the “Percent Effect” value came to 108.4%.
For `COc1cc2c(cc1OC)S(=O)(=O)N(Cc1ccccc1)C2=O` the value was -12.48%.
For `COc1ccc2nnc(CCC(=O)Nc3nc(C)c(C)s3)n2n1`, the “Percent Effect” value came to 119%.
Regarding `COc1cc(CN(C)C(=O)Cc2c(C)nn(C)c2C)ccc1OC(F)F`, the “Percent Effect” value is -29.22%.
Consider `Cc1n[nH]c(C)c1CNc1nc(-c2ccco2)nc2c1CCNCC2`, for which the “Percent Effect” value is given as 0.9084%.
For `CC(C)c1cc(C(=O)N2CCN(Cc3ccco3)CC2)n[nH]1` the value was 11.56%; for `CC(Cn1cccn1)NCc1csc(-c2ccc(F)cc2)n1` (stereo not drawn), 3.098%.
For `O=S(=O)(c1cc(F)cc(F)c1)N1CCC(Oc2ccc(Cl)cn2)CC1` the value was 14.51%.
For `OCC1CCCN1c1cc(NCc2cccs2)ncn1` (stereo not drawn), the “Percent Effect” value is given as 94.03%.
For `O=C(O)C(F)(F)F.O=C(c1ccccc1F)N1CCC2(CC1)CC(N1CCCC1)CO2` (stereo not drawn) the value was 116.8%; for `COc1ccc(OC2CCN(Cc3ccn(C)c(=O)c3)CC2)cc1`, 90.95%.
